Drawing on PubChem BioAssay (NCI), this text covers growth for seven compounds.

Holding throughout (test): NCI-60 one-dose screen, 48 h (100 = growth as untreated, 0 = no growth, -100 = all killed)
One assay has as its system SK-MEL-2 melanoma. The following applies: 10 µM unless noted.
A further assay has as its system EKVX NSCLC. To be noted: 10 µM unless noted.
The next assay deals with SN12C renal. To be noted: 10 µM unless noted.
In the next assay the test system is UO-31 renal. The following applies: 10 µM unless noted.
In another assay the test system is TK-10 renal. To be noted: 10 µM unless noted.
For a further assay, the system named is ACHN renal. To be noted: 10 µM unless noted.
For another assay, the system named is CAKI-1 renal. The following applies: 10 µM unless noted.
Another assay has as its system A498 renal. The following applies: 10 µM unless noted.
For another assay, the system named is CCRF-CEM leukemia. The following applies: 10 µM unless noted.
The subject of a further assay is MOLT-4 leukemia. The following applies: 10 µM unless noted.
The next assay has as its system SR leukemia. The following applies: 10 µM unless noted.
A further assay has as its system RPMI-8226 leukemia. The following applies: 10 µM unless noted.
For a further assay, the system named is OVCAR-8 ovarian. The following applies: 10 µM unless noted.
For the next assay, the system named is OVCAR-5 ovarian. The following applies: 10 µM unless noted.
In another assay the test system is SK-OV-3 ovarian. The following applies: 10 µM unless noted.
The next assay has as its system IGROV1 ovarian. The following applies: 10 µM unless noted.
In the next assay the test system is OVCAR-3 ovarian. The following applies: 10 µM unless noted.
The next assay deals with NCI/ADR-RES ovarian. To be noted: 10 µM unless noted.
The subject of another assay is OVCAR-4 ovarian. To be noted: 10 µM unless noted.
In the next assay the test system is HS 578T breast. To be noted: 10 µM.

About 83,000 compounds went through this panel and 20% of them were active in at least one assay; those are over-represented in the sample as a whole.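 Single-dose data. Exposure time 48 hours. Values below 10 considered active.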 Values without a mark were called inactive. Activity calls are given as the source filed them.

`CCOC(=O)c1ccc(N(CCC(=O)O)C(C)=O)cc1`: the growth in the assay with SK-MEL-2 melanoma was 105%; in the assay on EKVX NSCLC, 130%; in the assay with SN12C renal it was 107%; in the assay on UO-31 renal, 79%; in the assay with TK-10 renal, 105%; in the assay on ACHN renal it was 112%. The growth was 101% with CAKI-1 renal; 104% with A498 renal; 98.3% in the assay on CCRF-CEM leukemia; 104% in the assay on MOLT-4 leukemia; 129% in the assay on SR leukemia; 110% in the assay with RPMI-8226 leukemia. Further, the growth in the assay on OVCAR-8 ovarian was 104%; in the assay with OVCAR-5 ovarian it was 102%; in the assay with SK-OV-3 ovarian it was 114%; in the assay on IGROV1 ovarian, 103%; in the assay on OVCAR-3 ovarian it was 120%; with NCI/ADR-RES ovarian, 109%.

For the compound `COc1ccc(/C=c2\c(=O)n(-c3ccccc3)c3nn4c(=O)c(=O)[nH]nc4n23)cc1`, the growth was 109% in the assay with SK-MEL-2 melanoma; 104% in the assay on EKVX NSCLC; 108% in the assay with SN12C renal; 83% with UO-31 renal; 133% with TK-10 renal; 114% with ACHN renal. Also, the growth was 90.4% with CAKI-1 renal; 118% in the assay with A498 renal; 106% with CCRF-CEM leukemia; 110% with MOLT-4 leukemia; 108% with SR leukemia; 110% in the assay with RPMI-8226 leukemia. In addition, the growth was 109% in the assay on OVCAR-8 ovarian; 146% in the assay with OVCAR-5 ovarian; 107% in the assay on OVCAR-4 ovarian; 113% in the assay on IGROV1 ovarian; 115% in the assay on OVCAR-3 ovarian; 114% in the assay with HS 578T breast. Further, the growth in the assay with NCI/ADR-RES ovarian was 106%.

As for `O=c1[nH]c2ccccc2n2cc3cccnc3c12`, the growth in the assay with SK-MEL-2 melanoma is 105%; in the assay with EKVX NSCLC, 86.4%; in the assay with SN12C renal it was 51.2%; with UO-31 renal, 67.8%; with TK-10 renal it was 83.7%; in the assay with ACHN renal, 49.1%. For the same compound, the growth with CAKI-1 renal is 68.1%; in the assay on A498 renal, 51.2%; in the assay with CCRF-CEM leukemia, 74.5%; in the assay with MOLT-4 leukemia it was 48.4%; in the assay with SR leukemia it was 36%; in the assay with RPMI-8226 leukemia it was 89.3%. Besides, the growth in the assay with OVCAR-8 ovarian is 63.4%; with OVCAR-5 ovarian, 140%; with SK-OV-3 ovarian, 82.5%; in the assay on IGROV1 ovarian, 90.2%; in the assay on OVCAR-3 ovarian it was 91.8%; with HS 578T breast it was 88.4%. Also, the growth with NCI/ADR-RES ovarian was 58.8%.

In the case of `c1ccc(C(CC2=NCCCN2)c2ccccc2)cc1`, the growth in the assay with SK-MEL-2 melanoma is 108%; with EKVX NSCLC it was 97.2%; in the assay on SN12C renal, 90.9%; with UO-31 renal it was 76.8%; with TK-10 renal it was 110%; in the assay on ACHN renal, 104%. In addition, the growth in the assay with CAKI-1 renal is 97.6%; in the assay on A498 renal it was 111%; in the assay on CCRF-CEM leukemia it was 9.65% (active); with MOLT-4 leukemia, 92.7%; with SR leukemia, 103%; with RPMI-8226 leukemia, 116%. Also, the growth with OVCAR-8 ovarian was 101%; in the assay on OVCAR-5 ovarian, 95.9%; in the assay with SK-OV-3 ovarian, 95.5%; in the assay on IGROV1 ovarian, 108%; in the assay on OVCAR-3 ovarian it was 117%; in the assay with HS 578T breast, 95.7%. For the same compound, the growth with NCI/ADR-RES ovarian is 101%.

Regarding `CCN(CC)CCNc1c(C)cc(CO)c(Cl)c1C`, the growth in the assay on SK-MEL-2 melanoma was 112%; with EKVX NSCLC, 110%; in the assay with SN12C renal it was 97.7%; with UO-31 renal, 111%; in the assay on TK-10 renal it was 106%; in the assay on ACHN renal it was 106%. The growth in the assay on CAKI-1 renal was 104%; in the assay on A498 renal it was 89%; in the assay with CCRF-CEM leukemia, 101%; in the assay on MOLT-4 leukemia it was 93%; with SR leukemia it was 104%; in the assay with RPMI-8226 leukemia, 105%. Besides, the growth is 90.3% in the assay with OVCAR-8 ovarian; 117% in the assay with OVCAR-5 ovarian; 103% in the assay with OVCAR-4 ovarian; 120% in the assay with SK-OV-3 ovarian; 117% with OVCAR-3 ovarian; 107% with HS 578T breast. For the same compound, the growth in the assay with NCI/ADR-RES ovarian was 101%.

Regarding `Clc1cn2cc(-c3ccc(Cl)c(Cl)c3Cl)nc2s1`, the growth with SK-MEL-2 melanoma was 101%; in the assay on EKVX NSCLC, 110%; with SN12C renal, 101%; with UO-31 renal, 79.2%; in the assay with TK-10 renal, 165%; in the assay on ACHN renal it was 101%. Also, the growth in the assay on CAKI-1 renal is 88.1%; with A498 renal it was 110%; with CCRF-CEM leukemia, 107%; in the assay on MOLT-4 leukemia it was 85.5%; in the assay on SR leukemia, 75.5%; in the assay with RPMI-8226 leukemia it was 108%. Further, the growth was 99.5% in the assay on OVCAR-8 ovarian; 87.8% in the assay with OVCAR-5 ovarian; 100% with OVCAR-4 ovarian; 103% in the assay with SK-OV-3 ovarian; 101% in the assay on OVCAR-3 ovarian; 104% in the assay with HS 578T breast. The growth in the assay with NCI/ADR-RES ovarian is 110%.

With `C[C@@H](C[C@H](CC1CC1)c1ccccc1)c1ccc2ccccc2c1`, the growth in the assay with SK-MEL-2 melanoma is 109%; in the assay with EKVX NSCLC, 101%; in the assay with SN12C renal it was 103%; in the assay with UO-31 renal it was 90.1%; with TK-10 renal, 105%; in the assay on ACHN renal, 106%. The growth in the assay on CAKI-1 renal is 92.9%; in the assay on A498 renal, 100%; in the assay with CCRF-CEM leukemia it was 96.4%; in the assay with MOLT-4 leukemia it was 105%; with SR leukemia, 106%; with RPMI-8226 leukemia it was 98.8%. In addition, the growth is 106% in the assay on OVCAR-8 ovarian; 107% with OVCAR-5 ovarian; 96.1% in the assay with OVCAR-4 ovarian; 113% with OVCAR-3 ovarian; 108% in the assay with HS 578T breast; 105% in the assay with NCI/ADR-RES ovarian.
